G9a inh: blocks human histone lysine methyltransferase G9a; G9a H3K9 monomethylation, AlphaScreen, 2 h; Potency, µM (series often up to 102 µM), inactives show at the highest dose activity, negative = inhibition, hits mostly inhibitors; actives 8.8% (n = 350,000); note: % is set by controls: 0 for no effect and ±100 for the full control effect; nearly all actives have a fitted effect of over 75% in size
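G9a (20 nM) preincubated 15 min RT with compounds, then 500 nM biotinylated H3K9 peptide and 20 uM SAM added; 2 h RT reaction. Monomethyl-H3K9 product detected by AlphaScreen with anti-H3K9me1 antibody, streptavidin donor and anti-rabbit IgG acceptor beads.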
HP1b chromo inh: HP1-beta chromodomain-methylated histone interaction inhibition | actives 0.56% (n = 390,000) | AlphaScreen HP1-beta / biotin-H3K9me3 peptide binding | Potency, µM (top dose mostly 114 µM), inactives show at the top dose activity change, negative = inhibition, usual class: inhibitors; note: nearly all actives have a fitted effect of over 70% in size
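AlphaScreen: HP1-beta (50 nM) preformed 30 min with biotin-H3(1-18)K9me3 peptide (50 nM) in PBS pH 7.4, 0.01% Tween-20. Compound added for 30 min at RT, then streptavidin donor/nickel chelate acceptor beads (10 ug/mL) for 30 min.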
Sfp inh: Sfp phosphopantetheinyl transferase inhibition | Q9F4F7 | Biochemical Sfp PPTase activity, qHTS | Potency, µM, for inactives: largest response in the series, negative = inhibition, hits mostly inhibitors | actives 3.5% (n = 310,000) | AID 1490;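 note: the enzyme is Sfp with the accession as filed and its product quenches rhodamine fluorescence; 0% = enzyme reaction without inhibitor and -100% = no enzyme wells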
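Fluorescence-quenching assay with 15 nM Sfp, 5 uM rhodamine-CoA and 12.5 uM BHQ-2-labelled ybbR peptide in pH 7.6 Hepes/MgCl2 buffer. Enzyme was pre-incubated with compound for 15 min at room temperature. Rate was taken from the 30-min fluorescence change (525/598 nm).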
JMJD2A Tudor: inhibitors of human JMJD2A Tudor domain; O75164; AlphaScreen JMJD2A-Tudor / H3K4me3 peptide binding; Potency, µM (series often up to 114 µM), inactives show at the top dose activity change, negative = inhibition, usual class: inhibitors; actives 4.4% (n = 390,000); AID 504339; note: % is set by controls: 0 for no effect and ±100 for the full control effect; nearly all actives have a fitted effect of over 50% in size
BAZ2B block: BAZ2B (human) inhibition. Q9UIF8. AlphaScreen BAZ2B-H3K14Ac peptide displacement. Potency, µM (top dose mostly 114 µM), inactives show top-dose activity change, negative = inhibition, most hits filed as inhibitors. actives 4.4% (n = 360,000). AID 504333; note: % is set by controls: 0 for no effect and ±100 for the full control effect; nearly all actives have a fitted effect of over 60% in size
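In this displacement format the biotinylated H3(5-23) peptide acetylated at Lys14 serves as ligand at 50 nM, with BAZ2B at 50 nM in PBS pH 7.4 containing 0.01% Tween-20. Donor and acceptor beads are 10 ug/mL final.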
L3MBTL1 inh: inhibitors of human L3MBTL1 | AlphaScreen L3MBTL1–H3K9me1 peptide binding | Q9Y468 | Potency, µM (titrated, usually from 57.1 µM), for inactives: top-dose activity, negative = inhibition, usual class: inhibitors | actives 0.66% (n = 230,000); note: % is set by controls: 0 for no effect and ±100 for the full control effect; nearly all actives have a fitted effect of over 60% in size
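Read-out is AlphaScreen signal from streptavidin donor and nickel chelate acceptor beads (10 ug/mL final each) bridging L3MBTL1 (50 nM) and biotinylated K9-monomethylated H3(1-15) peptide (75 nM), after 30 min compound exposure at room temperature.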
Starred values were filed as active, the others as inactive; ? = inconclusive; / = not tested or not shown; ! = not active in a repeat; [ ] = dose if it differs, or a comment. Compounds with a hit are over-represented: about 12% of the library has one in this group of screens. Calls come from the whole dose curve; as a rule, active = well fitted curve in the direction sought with a large enough effect; inconclusive = small, poorly fitted or top-dose-only effect, or another doubt; inactive = no such curve, though single readings can be large; an effect the other way counts as inactive or inconclusive. Potency is the fitted concentration of half-maximal effect.

SMILES	G9a inh	HP1b chromo inh	Sfp inh	JMJD2A Tudor	BAZ2B block	L3MBTL1 inh
O=C(CN1C(=O)NC2(CCCC2)C1=O)N1CCN(S(=O)(=O)c2ccccc2)CC1	11.7%	60.5%	24.1%	-5.7%	/	0.7%
c1coc(CNc2nc(-c3cccs3)nc3ccccc23)c1	/	/	/	-29.9%	/	/
Cc1cc(C)nc(SCC(=O)N/N=C/c2cccn2-c2ccc(O)cc2)n1	39.8µM*	-26.4%	-2.5%	?	?	/
Fc1ccc([C@@H]2Nc3ccccc3[C@@H]3C=CC[C@@H]32)cc1	2.24µM*	15.8%	/	?	-34.8%	/
CCCCC(=O)Nc1ccc2c(c1)nc1n2CCN(CCOC)C1	31.6µM*	49.5%	10.4%	-26.5%	-11.3%	-1.8%
CCc1ccccc1NC(=O)CN1CCCN(Cc2cc(C)ccc2C)S1(=O)=O	?	50.5%	/	14.5%	-2.3%	/
Cc1cc(C)c(C)c(OCCCOc2cccc3cccnc23)c1	-25.0%[59 µM]	24.1%	70.8µM*	-6.9%	1.5%	8.9%
CCCCCOc1ccc(Cn2c(=O)oc3ccc(C)cc32)cc1OC	114.0%[59 µM]	109.5%	/	84.2%	96.1%	/
COc1cc(C(=O)N/N=C/c2ccc(OC(=O)c3ccccc3)c(OC)c2)ccc1O	/	3.6%	-6.5%	-10.4%	-18.8%	/
Cc1ccc(NC(=S)N(CCCN2CCOCC2)Cc2ccco2)cc1Cl	-15.2%	-10.3%	-17.0%	-31.0%	-38.3%	-4.5%
CCCCN(C)C(=S)Nc1ccc2nc(N3CCN(CC)CC3)cc(C)c2c1	44.7µM*	13.7%	5.6%	-7.4%[11.4 µM]	-29.0%	/
CCOc1c(Br)cc(CNc2ccc(N3CCN(C(C)=O)CC3)cc2)cc1OC	28.2µM*	-22.5%	-16.3%	50.1µM*	39.8µM*	/
CCOC(=O)c1sc2nc(CSc3nc4ccccc4n3CC)[nH]c(=O)c2c1C	12.7%[59 µM]	22.5%	8.7%	-15.0%	6.4%	-0.8%
Cc1csc2nc(-c3cccc(NC(=O)C(C)C)c3)cn12	-5.3%[59 µM]	20.1%[57 µM]	/	-26.9%	-9.9%	/
COc1ccc(NCC(=O)Nc2ccc(Br)cc2F)c(OC)c1	/	?	-16.0%	56.2µM*	39.8µM*	?
COCCn1c(=O)c(-c2ccc(Cl)cc2)nc2cnc(N(C)C)nc21	13.0%[0.501 µM]	/	1.5%	/	/	/
OC(CN1CCCCC1)Cn1c2ccc(Cl)cc2c2cc(Cl)ccc21 (stereo not drawn)	?	0.9%	50.1µM*	-30.3%	-14.1%	/
O=C(NCCCc1ccccc1)c1cnc2n(c1=O)CCS2	-9.7%[12.7 µM]	32.4%	-8.2%	-8.3%	16.0%	3.8%
COC(C(=O)N/N=C(\C)CC(=O)Nc1ccc(N(C)C)cc1)c1ccccc1 (stereo not drawn)	15.8µM*	11.2%	-11.6%	-26.4%	-21.3%	-11.6%
Cc1cc(C)c2oc(C(=O)Nc3c(C(=O)c4ccccc4)oc4ccccc34)cc(=O)c2c1	0.6%[59 µM]	52.8%	/	-11.1%	-22.4%	/
CCC(=O)N1c2ccccc2CC1C(=O)NCCN1CCN(c2cccc(C(F)(F)F)c2)CC1 (stereo not drawn)	6.3%[12.7 µM]	20.8%	/	-8.9%	-20.5%	/
COc1ccc(NC(=S)NC(NC(=O)c2cccc(Cl)c2)C(Cl)(Cl)Cl)c([N+](=O)[O-])c1 (stereo not drawn)	?	?	16.4%	22.4µM*	?	-27.5%
Cn1c(N)c(C(=O)Nc2ccccc2)c(=O)[nH]c1=O	/	26.6%	/	-12.4%	/	/
O=C(NCc1ccco1)c1ccc2c(c1)N(Cc1ccc(F)cc1)C(=O)c1ccccc1S2=O (stereo not drawn)	-7.3%[59 µM]	5.6%	/	-20.5%	?	/

Assay outcomes: PubChem BioAssay, National Center for Advancing Translational Sciences (NCATS)
